Results on 3 compounds are retold here after PubChem BioAssay AID504371 (National Center for Advancing Translational Sciences (NCATS), 2011).

The structures appear in SMILES notation. Inconclusive results are not listed. Active and inactive are the calls of the source. Calls follow the shape of the dose curve; as a rule, active = well fitted curve in the direction sought with a large enough effect; inconclusive = small, poorly fitted or top-dose-only effect, or another doubt; inactive = no such curve, though single readings can be large or run the other way.

The test can be described thus: qHTS Assay for Compounds Blocking the Interaction Between CBF-beta and RUNX1 for the Treatment of Acute Myeloid Leukemia: ME-1 cellular proliferation, SAR for Probe. As to conditions: ME-1 cell proliferation, ATP luminescence, 48 h. From the text: NIH Chemical Genomics Center [NCGC] NIH Molecular Libraries Probe Production centers Network [MLPCN] MLPCN Grant: X01MH083259-01 Assay Submitter (PI): Paul Liu NCGC Assay Overview: Core Binding Factor (CBF) abnormalities are associated with 20-25% of all acute myeloid leukemias (AML), of which 5-10% are further sub classified as acute myelomonocytic leukemia with eosinophilia, also known as M4Eo in the FAB classification scheme. This subtype of leukemia is usually associated with chromosome 16 inversion (p13:q22). Chromosome 16 inversion results in formation of the fusion oncogene CBFB-MYH11, which encodes the fusion protein CBF-beta-SMMHC. […] It has been hypothesized that the interference of CBF-beta and RUNX1 binding could have therapeutic implications for patients with CBF mediated leukemias. We developed a CBF-beta and RUNX1 binding assay in AlphaScreenTM format and optimized it for high throughput screening to search for inhibitors. The goal of this project is to screen MLPCN's compound collection (MLSMR) for identifying the inhibitors of the interaction between CBF-beta and RUNX1 proteins as research probes. If these probes work well in the animal models, the ultimate goal of this project is to development a new drug treatment for this disease. The present assay assesses compounds ability to slow cellular proliferation in a CBFb dependent cell line, ME-1.
NCGC Assay protocol: 2uL/well media was dispensed per well into 1536-well white solid-bottom plates using Multidrop Combi dispenser. Subsequently, 23 nL/well compound solutions or DMSO controls were dispensed to the assay plates via a pintool workstation. […] The plates were incubated at 37 °C with 5% CO2 and 95% humidity for 48 hours, and then ATP content was measured following the addition of 4uL/well of ATPlite reagent and a 20 min incubation on a ViewLux plate reader.
With `CCN(CC)CCN1C(=O)CN=C(c2ccccn2)c2cc(Cl)ccc21`, the Potency was 109 µM (active).

For `CN1C(=O)CN=C(c2ccc[nH]2)c2cc(Cl)ccc21` (tested in a mixture with another compound), the Potency was 27.4 µM (active).

`CCN(CC)CCN1C(=O)CN=C(c2ccc[nH]2)c2cc(Cl)ccc21`: the Potency is 137 µM (active).
